# Measurements published in PubChem BioAssay AID504332 (National Center for Advancing Translational Sciences (NCATS), 2011).
# Hit rate of the full screen: of about 350,000 compounds, about 31,000 (8.9%) were called active. Inconclusive results (about 15%) are left out. Many of the other results were omitted from the sample, so actives are more common in it than they were. A number with no mark means an inactive call. Calls come from the whole dose curve; as a rule, active = well fitted inhibition curve with a large enough effect; inconclusive = small, poorly fitted or top-dose-only effect; inactive = no such curve, though single readings can be large or run the other way.
# Molecular target: Histone-lysine N-methyltransferase EHMT2 (Homo sapiens) (UniProt Q96KQ7)
# Sequence (Q96KQ7 913-1193 limits assumed): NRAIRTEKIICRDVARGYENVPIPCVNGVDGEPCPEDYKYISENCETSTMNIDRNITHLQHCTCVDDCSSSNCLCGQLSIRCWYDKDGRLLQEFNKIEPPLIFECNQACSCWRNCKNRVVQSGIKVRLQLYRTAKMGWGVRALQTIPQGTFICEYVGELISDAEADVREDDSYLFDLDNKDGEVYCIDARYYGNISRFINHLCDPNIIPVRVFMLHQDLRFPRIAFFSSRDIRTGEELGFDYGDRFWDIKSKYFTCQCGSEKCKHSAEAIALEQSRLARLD
# Assay: qHTS Assay for Inhibitors of Histone Lysine Methyltransferase G9a; note: nearly all actives have a fitted effect of over 75% in size
# Conditions: G9a H3K9 monomethylation, AlphaScreen, 2 h; series mostly up to 59 µM; activity, negative = inhibition: at the top concentration
# In short: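 G9a (20 nM) preincubated 15 min RT with compounds, then 500 nM biotinylated H3K9 peptide and 20 uM SAM added; 2 h RT reaction. Monomethyl-H3K9 product detected by AlphaScreen with anti-H3K9me1 antibody, streptavidin donor and anti-rabbit IgG acceptor beads.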
# % is set by controls: 0 for no effect and ±100 for the full control effect; potency is the fitted concentration of half-maximal effect.
SMILES,"activity, negative = inhibition",Potency
Cc1ccc(NC(=O)CSc2nc3c([nH]c4ccccc43)c(=O)n2-c2ccccc2)c(C)c1,11.1%,
COc1ccc(S(=O)(=O)NCC(c2ccc(N(C)C)cc2)N2CCCC2)cc1 (stereo unspecified),0.776% [at 12.7 µM],
CSCCC(NC(=O)c1ccco1)C(=O)Nc1cc(C)ccn1 (stereo unspecified),-23.1% [at 102 µM],
Cc1ccc(C)c(S(=O)(=O)c2nnn3c2nc(N2CCOCC2)c2sccc23)c1,13.3%,
N#C/C(=C\C1=C(N2CCOCC2)C(=C\c2ccccc2)/CC1)C(=O)Nc1ccccc1F,,7.08 µM (active)
CCC(=O)Nc1c(C(=O)N2CCN(c3ccc(F)cc3)CC2)oc2ccccc12,2.14%,
O=C(O)CSC(NC(=O)c1cccnc1)(C(F)(F)F)C(F)(F)F,,14.1 µM (active)
CNS(=O)(=O)c1ccc(C(=O)NCC(=O)NCCc2ccc3c(c2)OCCO3)cc1,-2.43% [at 12.7 µM],
CCn1cc(C(=O)NCc2ccc(C)cc2)c(=O)c2cc(S(=O)(=O)N3CCc4ccccc4C3)ccc21,-3.65%,
Cc1cc(NC(=O)CC(C)C)cc(-c2nc3ncccc3o2)c1O,2.52%,
CN(Cc1ccccc1)c1ncnc2onc(-c3ccc(F)cc3)c12,6.18%,
COc1cccc(C2/C(=C(/O)c3ccc(F)cc3)C(=O)C(=O)N2CCN(C)C)c1 (stereo unspecified),-0.491%,
CNC(=O)COc1ccc(S(=O)(=O)Nc2ccccc2)cc1,,50.1 µM (active)
CCn1c2ccccc2c2nnc(N3CCN(c4cc(C)ccc4C)CC3)nc21,-21.8%,
Cc1ccc(CN2CCN(Cc3cn(C)nc3-c3ccccc3)CC2CCO)o1 (stereo unspecified),2.66% [at 102 µM],
CCN(CC)c1ccc(NC(=O)c2ccc(Cl)nc2)cc1,,10 µM (active)
Cc1ccc(S(=O)(=O)N2CCCc3cc(NS(=O)(=O)c4cc(C)ccc4C)ccc32)cc1,-41.9%,
OC(COc1ccc2ccccc2c1)CN1CCOCC1 (stereo unspecified),-4.94%,
O=C(CSc1nnc(-c2ccco2)n1CC1CCCO1)c1ccccc1 (stereo unspecified),,50.1 µM (active)
Cc1ccc(NCc2n[nH]c(=S)n2-c2ccccc2)cc1Cl,,22.4 µM (active)
Clc1ccc(C2=CSC3=Nc4cccc5cccc(c45)N23)cc1,,3.55 µM (active)
O=C(CSCc1c(Cl)cccc1Cl)NN1C(=O)c2ccccc2C1=O,-11.1% [at 2.33 µM],
COc1ccc(-c2nc(CS(=O)CC(=O)N3CCc4ccccc4C3)c(C)o2)cc1 (stereo unspecified),,28.2 µM (active)

SMILES,"activity, negative = inhibition",Potency
COc1cc(OC)c(C(=O)NCc2ccc3c(c2)OCO3)cc1OC,-3.02%,
CCn1c(CNC(=O)c2ccc(OC)c(OC)c2)nnc1SCC(=O)Nc1ccccc1,2.65% [at 102 µM],
COCCNC(=O)C1CCN(S(=O)(=O)c2ccc3c(c2)OCCO3)CC1,2.44% [at 0.501 µM],
CCCCn1c(N)c(N(CC)C(=O)c2ccc(N(C)S(=O)(=O)c3ccc(C)cc3)cc2)c(=O)[nH]c1=O,8.91% [at 12.7 µM],
CC(=O)c1c(C)[nH]c(C(=O)CN2C(=O)NC(C)(C)C2=O)c1C,3.15% [at 0.501 µM],
COc1ccc([C@H]2CC(=O)C=C(/C=C/c3ccc(Cl)cc3)C2)cc1,9.28% [at 2.33 µM],
COc1cc(SC)ccc1C(=O)N(Cc1ccccc1)c1ccccc1,55.7% [at 102 µM],
CCOC(=O)CN(Cc1ccc(OC)c(OC)c1)S(=O)(=O)c1ccc(OC)cc1,18.2% [at 102 µM],
O=C(NCCc1ccccc1)C1CCN(S(=O)(=O)c2ccc(Br)s2)CC1,2.02% [at 102 µM],
CCCCN1CC(c2nc3ccccc3n2CCCCOc2ccc(C)cc2C)CC1=O (stereo unspecified),-41.5%,
O=C(NCc1ccccc1CN1CCCC1)C1CCN(S(=O)(=O)c2ccc(Cl)cc2)CC1,16%,
CCOC(=O)N1CCN(S(=O)(=O)c2ccc3c(c2)C(C)C(=O)N3)CC1 (stereo unspecified),14.1% [at 12.7 µM],
CCOc1ccccc1CNC(=O)c1ccc(-n2c(C)cc3c2CCC(C)C3)cc1 (stereo unspecified),-15.9%,
COc1cc(C2C(C(=O)c3ccc(C)o3)=C(O)C(=O)N2Cc2cccnc2)ccc1O (stereo unspecified),-13.2%,
Cc1ccnc(NC(=O)CCC(=O)N(CC(=O)NCCc2ccccc2)Cc2cccs2)c1,7.27% [at 102 µM],
O=C1CC(c2ccccc2)C(=O)N1c1cccc(O)c1 (stereo unspecified),-7.63%,
CCOc1ccc(NC(=O)C(=O)NCCc2csc3nc(-c4ccccc4F)nn23)cc1,4.21%,
COC(=O)C1=CO[C@@H](O[C@@H]2O[C@H](CO)[C@@H](O)[C@H](O)[C@H]2O)C2C1C[C@H](O)[C@@H]2C (stereo partly specified),1.46% [at 2.33 µM],
COc1ccc(C2/C(=C(/O)c3ccccc3)C(=O)C(=O)N2C)c(OC)c1 (stereo unspecified),-3.6% [at 0.501 µM],
COc1ccc(C2c3c(oc4ccccc4c3=O)C(=O)N2Cc2ccc3c(c2)OCO3)cc1 (stereo unspecified),-28.3%,
CC1CCCN(C(=O)CN2C(=O)c3ccccc3S2(=O)=O)C1 (stereo unspecified),6.05% [at 2.33 µM],
Fc1ccc(-n2ncc3c(Nc4ccc(Oc5ccccc5)cc4)ncnc32)cc1,-1.42%,
CCOC(=O)c1c(-c2ccc(C)cc2)csc1/N=C(\C)C1=C(O)c2ccccc2C1=O,,28.2 µM (active)
